In PubChem BioAssay:
Activity calls are given as the source filed them.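 How the source made its calls, unless noted: active means visually confirmed hit in the image check and inhibition above 20%; inconclusive means visually confirmed hit but inhibition not above 20%; inactive means no visual hit in the image check.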

Key:
[1] = inhibitors of TNFa-induced NFkB p65 translocation, primary screen, imaging, HUVEC, MLSMR starter and 10KST1 sets (AID 438;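 active means inhibition above 20% together with a positive visual image hit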;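 further: compound added about 3h40 before a 20 min TNFalpha stimulation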;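 on inhibition: signal is the nuclear over cytoplasmic p65 intensity ratio per well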); settings: HUVEC TNFa-induced p65 nuclear translocation; cell count: measured here: nuclei count (cytotoxicity indicator), at 2.08 µM; inhibition: at 2 µM, stronger effect = higher value, 0% TNFa-plus-vehicle, 100% no-TNFa wells
[2] = inhibitors of mutant huntingtin aggregation, primary screen, imaging, exon1htt(103Q)mCFP cells, high-content imaging (AID 483;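 active means visual image review flags a hit and inhibition of aggregation exceeds 20%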;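 further: compound exposure lasted 3 days before fixation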;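 on nuclei count: percent of the per-plate median nuclei count of sample wells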); settings: exon1htt(103Q)mCFP cell line, aggregate imaging, at 2 µM; inhibition of aggregation: stronger effect = higher value; nuclei count: measured here: cell count, toxicity
[3] = inhibitors of E-selectin induction by TNFa, primary screen, imaging, HUVEC, immunofluorescence, MLSMR starter and 10KST1 sets (AID 487); settings: HUVEC TNFalpha-induced E-selectin immunofluorescence imaging, at 2 µM; inhibition: stronger effect = higher value; nuclei count: measured here: cell number, toxicity;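 on inhibition: signal is fraction of cell area covered by stained E-selectin grains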;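 on nuclei count: 100% = median nuclei count of all wells on the same plate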
[4] = molecular target: Voltage-gated potassium channel subunit beta-2 (Rattus norvegicus) (UniProt P62483); assay: KvBeta enzyme negative modulators, primary screen, biochemical, NADPH fluorescence (AID 622;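 active means fluorescence slope higher than the sample average by over 3 SD, cut at about -0.22 in these data, passing the limit was not always enough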;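 further: slope of raw intensity against log time taken from 70 to 1610 s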); settings: recombinant KvBeta, 4-cyanobenzaldehyde reduction, at 10 µM, stronger effect = higher value
Chain of Voltage-gated potassium channel subunit beta-2 (Rattus norvegicus) (P62483 whole entry, looked up): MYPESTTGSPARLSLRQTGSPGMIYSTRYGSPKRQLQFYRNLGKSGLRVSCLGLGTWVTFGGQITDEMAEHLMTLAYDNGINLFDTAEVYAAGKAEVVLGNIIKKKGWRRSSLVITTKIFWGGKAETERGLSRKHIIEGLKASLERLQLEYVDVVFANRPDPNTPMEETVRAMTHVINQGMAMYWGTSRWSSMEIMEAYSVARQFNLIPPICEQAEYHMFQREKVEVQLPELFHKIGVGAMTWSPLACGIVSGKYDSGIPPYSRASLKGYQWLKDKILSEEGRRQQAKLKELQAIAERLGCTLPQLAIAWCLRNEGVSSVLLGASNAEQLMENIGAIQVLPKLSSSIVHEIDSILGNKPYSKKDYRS

[5] = molecular target: Voltage-gated potassium channel subunit beta-2 (Rattus norvegicus) (UniProt P62483); assay: KvBeta positive modulators, primary screen, biochemical, NADPH fluorescence (AID 623;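 active means NADPH fluorescence slope more negative than the mean of all samples by about 3 SD, 99.7% confidence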;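 further: fluorescence intensity change per second fitted from 20 to 320 s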); settings: Recombinant KvBeta, NADPH fluorescence decrease slope, 10 min; at 10 µM; stronger effect = lower value
[6] = molecular target: Alpha-2C adrenergic receptor (Homo sapiens) (UniProt P18825); assay: modulators of alpha2C/GIRK thallium flux, primary screen, cell-based, HEK293 alpha2C/GIRK1/2 (AID 624;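 active means fluorescence slope after compound addition differing from the mean of all screened samples at 99.7% confidence, in either direction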;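 further: slope of fluorescence ratio to pre-addition baseline per second over 15 to 24 s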); settings: thallium flux BTC fluorescence, at 10 µM, actives lie on both sides
Chain of Alpha-2C adrenergic receptor (Homo sapiens) (P18825 whole entry, looked up): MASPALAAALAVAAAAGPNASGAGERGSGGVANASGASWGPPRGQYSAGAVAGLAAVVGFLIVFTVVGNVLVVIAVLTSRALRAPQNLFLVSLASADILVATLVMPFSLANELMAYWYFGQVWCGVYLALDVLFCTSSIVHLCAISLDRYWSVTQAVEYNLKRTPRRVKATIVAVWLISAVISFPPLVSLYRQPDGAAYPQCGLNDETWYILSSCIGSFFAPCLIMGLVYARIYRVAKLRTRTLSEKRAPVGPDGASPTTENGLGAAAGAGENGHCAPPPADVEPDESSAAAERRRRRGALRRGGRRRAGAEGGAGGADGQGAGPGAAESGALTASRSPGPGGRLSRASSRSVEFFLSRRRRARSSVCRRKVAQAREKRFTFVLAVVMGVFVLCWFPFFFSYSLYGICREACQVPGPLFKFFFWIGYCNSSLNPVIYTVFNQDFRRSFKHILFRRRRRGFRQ

[7] = inhibitors of Sendai virus-induced IRF3 signaling, primary screen, TLR/RLR signaling modifier project, cell-based, Sendai virus stimulus, luciferase, 10K MLSCN set (AID 602276;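 active means inhibition at or above 50% at 10 µM; inactive means inhibition below 50%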;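 further: firefly luciferase from ISG56 promoter only with Renilla not read in this screen; 0% = Sendai virus plus DMSO and 100% = medium plus DMSO without virus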); settings: HEK293 RL24 IRF3 luciferase reporter, at 10 µM, stronger effect = higher value
[8] = inhibitors of poly I:C-induced TLR3 signaling, primary screen, cell-based, poly I:C stimulus, luciferase, 10K MLSCN set (AID 602277;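 active means inhibition of the reporter signal at or above 50%; inactive means inhibition below 50%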); settings: HEK293-TLR3 RL24 IRF3 luciferase reporter, at 10 µM, stronger effect = higher value

Structure (SMILES)	cell count [1]	inhibition [1]	inhibition of aggregation [2]	nuclei count [2] [%]	inhibition [3]	nuclei count [3] [%]	fluorescence slope [4]	NADPH fluorescence slope [5]	slope [6]	inhibition [7]	inhibition [8]
CC(C)CCSc1nc2c(c(=O)[nH]c(=O)n2C)n1CCCc1ccccc1	618	-5.9% (inactive)	26.4% (inactive)	103	-34.8% (inactive)	120	-0.414 (inactive)	-4.8e-05 (inactive)	0.00519 (inactive)	10.3% (inactive)	29.8% (inactive)
Cc1cc(C)cc(NS(=O)(=O)c2ccc3[nH]c(=O)[nH]c3c2)c1	378	-5.5% (inactive)	2.4% (inactive)	112	-23.4% (inactive)	115	-0.392 (inactive)	4.9e-07 (inactive)	0.00328 (inactive)	16.1% (inactive)	36.9% (inactive)
CC(C)(C)c1ccc(OCC(=O)O)cc1	567	3.1% (inactive)	11.7% (inactive)	98	-36% (inactive)	96.2	-0.599 (inactive)	-3.9e-05 (inactive)	0.00377 (inactive)	7.32% (inactive)	11.4% (inactive)
Cc1cc(C)n(C(=O)CCCCCC(=O)n2nc(C)cc2C)n1	440	5.5% (inactive)	1.5% (inactive)	116	-195% (inactive)	116	-0.524 (inactive)	8.7e-06 (inactive)	0.0053 (inactive)	18.5% (inactive)	26.3% (inactive)
CC(=O)C1=C(C)OC(N)=C(C#N)C1c1ccncc1 (stereo unspecified)	322	3.7% (inactive)	-14.4% (inactive)	97.8	39.3% (inactive)	112	-0.616 (inactive)	-5.3e-05 (inactive)	0.004 (inactive)	12.5% (inactive)	16.8% (inactive)
O=C1CCN(C(=O)c2ccccc2)C2CCCCC12 (stereo unspecified)	511	-8.7% (inactive)	4.4% (inactive)	41.3	19.1% (inactive)	81.9	-0.408 (inactive)	1.6e-05 (inactive)	0.00412 (inactive)	-7.18% (inactive)	15.9% (inactive)
CC1(C)CN=C(N2CCN(c3ncnc4sc5c(c34)CCCC5)CC2)S1	395	4.1% (inactive)	-0.4% (inactive)	80.5	-28.7% (inactive)	113	-0.379 (inactive)	-4.9e-05 (inactive)	0.0035 (inactive)	6.95% (inactive)	5.35% (inactive)
Cc1cc(S(=O)(=O)N2CCN(c3ccccc3C)CC2)ccc1F	651	-8.1% (inactive)	-13.5% (inactive)	103	-131% (inactive)	125	-0.462 (inactive)	1.6e-05 (inactive)	0.00665 (inactive)	14.2% (inactive)	28.2% (inactive)
Cc1ccccc1NS(=O)(=O)c1cc(C(=O)N2CCCC2)ccc1C	481	-7.1% (inactive)	16.1% (inactive)	86.1	9.5% (inactive)	94.2	-0.601 (inactive)	-3.9e-05 (inactive)	0.00473 (inactive)	-10.7% (inactive)	6.74% (inactive)
CCOc1cc2[nH]c(=S)n(CC3CCCO3)c(=O)c2cc1OCC (stereo unspecified)	317	-0.5% (inactive)	1% (inactive)	104	-51.1% (inactive)	115	-0.491 (inactive)	4e-05 (inactive)	0.00618 (inactive)	-8.82% (inactive)	15.8% (inactive)
CC(=O)c1ccc(NC(=O)CCc2c(C)nc3ncnn3c2C)cc1	363	0% (inactive)	11.4% (inactive)	103	-31.1% (inactive)	113	-0.498 (inactive)	-2.9e-05 (inactive)	0.00573 (inactive)	-9.29% (inactive)	-11.6% (inactive)
O=C(CSc1nnc(C2COc3ccccc3O2)o1)N1CCCc2ccccc21 (stereo unspecified)	438	-1.8% (inactive)	0.8% (inactive)	87.9	-80.9% (inactive)	136	-0.298 (inactive)	-4e-06 (inactive)	0.00363 (inactive)	12.5% (inactive)	34.9% (inactive)
Cc1[nH]c(=O)[nH]c(=O)c1S(=O)(=O)N1CCCC(C(=O)NCc2ccco2)C1 (stereo unspecified)	377	-2.8% (inactive)	-4.9% (inactive)	104	-48.3% (inactive)	106	-0.402 (inactive)	-2.3e-05 (inactive)	0.00332 (inactive)	-2.81% (inactive)	24.8% (inactive)
Cc1onc(-c2ccccc2)c1C(=O)N1CCN(C(=O)c2ccco2)CC1	601	2.2% (inactive)	-0.2% (inactive)	111	-20.4% (inactive)	93.8	-0.5 (inactive)	-4.3e-05 (inactive)	0.00556 (inactive)	14.1% (inactive)	20.5% (inactive)
Cn1cnc2c(N3CCCCC3)nccc21	720	-31% (inactive)	0.5% (inactive)	97.8	-88.5% (inactive)	122	-0.417 (inactive)	-0.000121 (inactive)	0.00681 (inactive)	7.97% (inactive)	22.8% (inactive)
CCOc1ccc2[nH]cc(C(=O)N3CCN(CC)CC3)c(=O)c2c1	498	-16.7% (inactive)	4.7% (inactive)	77.2	-18.9% (inactive)	94.8	-0.539 (inactive)	1.9e-05 (inactive)	0.00496 (inactive)	-17.3% (inactive)	-19.5% (inactive)
Fc1ccc(-c2nnc(CN3CCN(c4ncc(C(F)(F)F)cc4Cl)CC3)o2)cc1	405	-14.7% (inactive)	8.2% (inactive)	111	-9.8% (inactive)	124	-0.435 (inactive)	-8.4e-06 (inactive)	0.00518 (inactive)	8.36% (inactive)	-7.66% (inactive)
CC(C)(C)c1ccc(-c2nnc(SCCC#N)n2C2CCCC2)cc1	410	5.5% (inactive)	10.8% (inactive)	115	-2.3% (inactive)	97.3	-0.483 (inactive)	-3e-05 (inactive)	0.00637 (inactive)	-5.13% (inactive)	10.8% (inactive)
O=C(NC1CCCCCC1)C1CCCN(S(=O)(=O)c2cccs2)C1 (stereo unspecified)	714	-6.2% (inactive)	-1% (inactive)	109	-27.6% (inactive)	108	-0.428 (inactive)	-6.4e-05 (inactive)	0.00338 (inactive)	-10.9% (inactive)	2.4% (inactive)
COc1ccc(-n2cnnc2SCCC#N)cc1	520	-3.8% (inactive)	-0.2% (inactive)	82.5	-115% (inactive)	122	-0.549 (inactive)	-2.7e-05 (inactive)	0.00567 (inactive)	6.27% (inactive)	12% (inactive)
CC1=C(C(=O)OC(C)C)C(c2cccc(F)c2)n2ncnc2N1 (stereo unspecified)	752	0% (inactive)	19% (inactive)	95.5	-76.3% (inactive)	114	-0.6 (inactive)	1.6e-05 (inactive)	0.00586 (inactive)	-7.13% (inactive)	22.1% (inactive)
O=C(c1sc2ccccc2c1Cl)N(Cc1cccs1)C1CCS(=O)(=O)C1 (stereo unspecified)	677	4.4% (inactive)	17.9% (inactive)	90.3	10.4% (inactive)	108	-0.579 (inactive)	-2.7e-05 (inactive)	0.00741 (inactive)	10.4% (inactive)	32.5% (inactive)
O=C(Nc1ccc(S(=O)(=O)N2CCc3ccccc32)cc1)c1ccc2c(c1)OCO2	307	-10% (inactive)	14.7% (inactive)	95.5	5.1% (inactive)	83.2	-0.603 (inactive)	-1.6e-05 (inactive)	0.0108 (inactive)	-3.74% (inactive)	-67.6% (inactive)
COCc1nnc(NS(=O)(=O)c2ccc(Br)cc2)s1	757	-12.1% (inactive)	13.5% (inactive)	102	30.4% (inactive)	90.2	-0.362 (inactive)	4.4e-05 (inactive)	0.00659 (inactive)	18.1% (inactive)	19.6% (inactive)
NC(=O)C1CCN(c2nc(-c3ccccc3)nc3ccccc23)CC1	554	-15.4% (inactive)	2% (inactive)	116	49.5% (inactive)	92.8	-0.46 (inactive)	-6.1e-05 (inactive)	0.00467 (inactive)	10% (inactive)	8.01% (inactive)
CCCCc1ccc(NC(=O)C2CCCO2)cc1 (stereo unspecified)	387	-1.8% (inactive)	-7.2% (inactive)	105	-122% (inactive)	98.5	-0.376 (inactive)	-3e-05 (inactive)	0.00635 (inactive)	-42.7% (inactive)	-136% (inactive)
